Experimental data reported in PubChem BioAssay AID2058 (Sanford-Burnham Center for Chemical Genomics, 2009).
Screen size: about 290,000 compounds; about 150 (0.052%) were called active. This is one part of a sample in which actives are shown more often than they occur.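 How the source made its calls: active means inhibition of at least 50% with at least 30 cells and total cytoplasm GFP at most 10,000,000; inconclusive means under 30 cells or total GFP of 10,000,000 plus; inactive means the rest.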 Potency and affinity values are given separately.

Target: G-protein coupled receptor 35 (Homo sapiens) (UniProt Q9HC97)
Sequence (Q9HC97 whole entry, looked up): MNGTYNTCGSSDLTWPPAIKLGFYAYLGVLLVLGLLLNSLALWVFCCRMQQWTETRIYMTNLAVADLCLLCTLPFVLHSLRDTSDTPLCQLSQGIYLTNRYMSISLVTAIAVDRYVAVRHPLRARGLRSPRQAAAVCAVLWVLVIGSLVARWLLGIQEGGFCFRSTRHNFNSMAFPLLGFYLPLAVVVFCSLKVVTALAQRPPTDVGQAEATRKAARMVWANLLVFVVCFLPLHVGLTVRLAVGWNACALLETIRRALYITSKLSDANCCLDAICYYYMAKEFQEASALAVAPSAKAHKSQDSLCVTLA
Experiment: inhibition of zaprinast-stimulated GPR35 beta-arrestin translocation – imaging, U2OS, beta-arrestin-GFP, zaprinast agonist, primary screen (AID 2058)
Conditions: zaprinast antagonism, at 10 µM, active compounds read high

| SMILES | inhibition |
| --- | --- |
| CCCNS(=O)(=O)c1ccc(OCC(=O)N2CCN(C)CC2)cc1 | 3.2% (inactive) |
| CCOc1ccc(Cl)cc1CNCCc1ccc(F)cc1 | -1.9% (inactive) |
| COc1cccc(CN2CCCCC2c2cccnc2)c1 (stereo not given) | 11.2% (inactive) |
| COc1cccc(-c2nn(Cc3ccccc3)cc2C(=O)O)c1 | 21.1% (inactive) |
| Clc1ccc(NC2=NCCCS2)cc1Cl | -7.1% (inactive) |
| CN1/C(=C\C=C2C(=O)NC(=O)NC2=O)C(C)(C)c2ccccc21 | 1.5% (inactive) |
| COc1ccc(NC(=O)c2cn(CCC#N)nc2-c2cccc(Br)c2)cc1 | -0.5% (inactive) |
| CN1/C(=C\C=C\C2=[N+](C)c3ccc4ccccc4c3C2(C)C)C(C)(C)c2ccccc21 | 111% (active) |
| CN1/C(=C\C=Nc2ccccc2)C(C)(C)c2ccccc21 | -7.9% (inactive) |
| c1ccc2c(c1)[nH]c1cnccc12 | -1.7% (inactive) |
| Cc1nccc2c1[nH]c1ccccc12 | 2.3% (inactive) |
| CCCCNC(=O)NC(C(N)=O)P(=O)(OCC)OCC (stereo not given) | -6.8% (inactive) |
| COc1cccc(C2CC3C(=O)C=CC2N3Cc2ccccc2)c1 (stereo not given) | 58.2% (active) |
| Cc1ccc(C(=O)Nc2ccc(-n3ccnc3P(=O)(O)c3ccccc3)cc2)cc1 | -2.7% (inactive) |
| Cc1c2ccncc2c(C)c2c1[nH]c1ccccc12 | 57.9% (active) |
